The values that follow come from PubChem BioAssay (NCATS).

What all share (assay): Primary qHTS to identify gynecologic anti-cancer compounds using libraries of approved drugs and bioactive compounds (AID 1345084); note: nearly all actives have a fitted effect of over 55% in size
For one assay, the system named is C33A. The following applies: Gynecologic cancer cell panel viability, ATPlite luminescence, 48 h; series mostly up to 57.5 µM. The procedure, abridged: (§1)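 48 h compound exposure at 37 C, 5% CO2; five-point qHTS. ATPlite luminescence readout of cell ATP.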
The next assay has as its system CAOV3. The conditions noted are these: Gynecologic cancer cell panel viability, ATPlite luminescence, 48 h; series mostly up to 57.5 µM. In outline: as §1
For another assay, the system named is CASKI. The following applies: Gynecologic cancer cell panel viability, ATPlite luminescence, 48 h; series mostly up to 57.5 µM. In outline:
as §1

A further assay deals with Es-2. The following applies: Gynecologic cancer cell panel viability, ATPlite luminescence, 48 h; series mostly up to 57.5 µM. The procedure, abridged:
as §1

The next assay relates to HeLa. The conditions noted are these: Gynecologic cancer cell panel viability, ATPlite luminescence, 48 h; series mostly up to 57.5 µM. The procedure, abridged:
as §1

The test system of the next assay is Hek293T. The following applies: Gynecologic cancer cell panel viability, ATPlite luminescence, 48 h, control line for the selectivity index; series mostly up to 57.5 µM. The procedure, abridged: as §1
The next assay has as its system JEG-3. The following applies: Gynecologic cancer cell panel viability, ATPlite luminescence, 48 h; series mostly up to 57.5 µM. The procedure, abridged: as §1
A further assay deals with OV90. The conditions noted are these: Gynecologic cancer cell panel viability, ATPlite luminescence, 48 h; series mostly up to 57.5 µM. In outline: as §1
The test system of another assay is PA-1. The following applies: Gynecologic cancer cell panel viability, ATPlite luminescence, 48 h; series mostly up to 57.5 µM. In outline:
as §1

A further assay deals with SKOV3. The conditions noted are these: Gynecologic cancer cell panel viability, ATPlite luminescence, 48 h; series mostly up to 57.5 µM. The procedure, abridged: as §1
For a further assay, the system named is Tov-21-G. The conditions noted are these: Gynecologic cancer cell panel viability, ATPlite luminescence, 48 h; series mostly up to 57.5 µM. The procedure, abridged: as §1
The next assay has as its system Tov112D. The following applies: Gynecologic cancer cell panel viability, ATPlite luminescence, 48 h; series mostly up to 57.5 µM. In outline:
as §1

Results filed as inconclusive are left out. A number with no mark means an inactive call. The source made the active and inactive calls. Calls come from the whole dose curve; as a rule, active = well fitted cell-killing curve with a large enough effect; inconclusive = small, poorly fitted or top-dose-only effect, or effect the other way; inactive = flat fitted curve, though single readings scatter.
% is set by controls: 0 for no effect and ±100 for the full control effect; potency is the fitted concentration of half-maximal effect.

Consider `CC(CCC1(O)OC2CC3C4CC=C5C[C@@H](O[C@@H]6O[C@H](CO)[C@@H](O[C@@H]7O[C@@H](C)[C@H](O)[C@@H](O)[C@H]7O)[C@H](O)[C@H]6O[C@@H]6O[C@@H](C)[C@H](O)[C@@H](O)[C@H]6O)CC[C@]5(C)C4CC[C@]3(C)[C@@]2(O)[C@@H]1C)CO[C@@H]1O[C@H](CO)[C@@H](O)[C@H](O)[C@H]1O` (stereo not given in full), for which the activity change, negative = cytotoxicity with C33A is -5.46% [at 11.6 µM]; in the assay on CASKI, 14.6% [at 11.6 µM]; in the assay with Es-2 it was 10.8% [at 11.6 µM]; in the assay on HeLa it was 4.9% [at 11.6 µM]; with Hek293T, 7.85% [at 11.6 µM]; in the assay with JEG-3, 5.47% [at 11.6 µM]. The activity change, negative = cytotoxicity was 3.45% [at 11.6 µM] in the assay with OV90; 19.4% [at 11.6 µM] in the assay with PA-1; 2.43% [at 11.6 µM] in the assay with SKOV3; 0.779% [at 11.6 µM] in the assay with Tov-21-G; -0.117% [at 11.6 µM] in the assay with Tov112D. Moreover, the Potency with CAOV3 is 1000 nM (active).
Consider `NS(=O)(=O)c1ccc(N2N=C(c3ccccc3)CC2c2ccccc2)cc1` (stereo not given), for which the Potency result with C33A, in the assay with CAOV3, with CASKI, with Es-2, with HeLa and in the assay with Hek293T was “inactive” in each case. For the same compound, the Potency result in the assay with JEG-3, with OV90, in the assay on PA-1, in the assay on SKOV3, with Tov-21-G and in the assay with Tov112D was “inactive” throughout.
Consider `Cc1nc2c(C(F)(F)F)cccc2nc1-c1ccc(-c2cccc(S(C)(=O)=O)c2)cc1`, for which the Potency result with C33A, in the assay with CAOV3, in the assay with CASKI, in the assay with Es-2, in the assay on HeLa and with Hek293T was “inactive” throughout. The Potency entry with JEG-3, in the assay with OV90, in the assay on PA-1, in the assay on SKOV3, with Tov-21-G and in the assay with Tov112D was “inactive” throughout.
On to `CCC/C=C\C=C/CCc1cc(O)c([C@@H]2O[C@H](CO)[C@@H](O)[C@H](O)[C@H]2O)c(O)c1C(=O)OC`, for which the Potency result with C33A, in the assay with CAOV3, with CASKI, with Es-2, in the assay with HeLa and in the assay with Hek293T was “inactive” in each case. Besides, the Potency entry in the assay with JEG-3, in the assay with OV90, in the assay with PA-1, with SKOV3, in the assay on Tov-21-G and in the assay with Tov112D was “inactive” each time.
Take `Cc1ccc(N2CCN(S(=O)(=O)N3CCCCC3)CC2)c(C)c1`: the Potency result in the assay on C33A, in the assay on CAOV3, in the assay with CASKI, in the assay with Es-2, in the assay on HeLa and in the assay with Hek293T was “inactive” in each case. Moreover, the Potency entry with JEG-3, with OV90, with PA-1, in the assay with SKOV3, in the assay with Tov-21-G and with Tov112D was “inactive” each time.
Take `COC1C=C(C)C(O)(CO)C2(C)CCCC(C)(C)C12` (stereo not given): the Potency result with C33A, in the assay with CAOV3, in the assay with CASKI, in the assay with Es-2, in the assay with HeLa and in the assay on Hek293T was “inactive” each time. Moreover, the Potency result with JEG-3, in the assay on OV90, with PA-1, in the assay with SKOV3, with Tov-21-G and in the assay with Tov112D was “inactive” each time.
`Cc1onc(-c2ccccc2)c1C(=O)N1CCN(c2ccc([N+](=O)[O-])cc2Cl)CC1`: the Potency result with C33A, with CAOV3, in the assay with CASKI, with Es-2, in the assay on HeLa and with Hek293T was “inactive” each time. Besides, the Potency result in the assay on JEG-3, in the assay with OV90, in the assay with PA-1, in the assay on SKOV3, in the assay with Tov-21-G and with Tov112D was “inactive” each time.
For the compound `CCC(C)C(=O)Oc1cc(C)ccc1C1(COC(=O)C(C)C)CO1` (stereo not given), the Potency entry with C33A, in the assay on CAOV3, in the assay with CASKI, with Es-2, in the assay with HeLa and in the assay with Hek293T was “inactive” throughout. Moreover, the Potency entry in the assay on JEG-3, with OV90, in the assay with PA-1, in the assay with SKOV3, in the assay with Tov-21-G and in the assay on Tov112D was “inactive” each time.
In the case of `O=C(Nc1ccc(Cl)cc1)c1ccccc1NCc1ccncc1`, the Potency entry with C33A, with CAOV3, in the assay on CASKI, with Es-2, in the assay with HeLa and with Hek293T was “inactive” throughout. For the same compound, the Potency result in the assay on JEG-3, in the assay with OV90, in the assay with PA-1, with SKOV3, with Tov-21-G and in the assay on Tov112D was “inactive” each time.
As to `Cc1cc(F)ccc1-c1nc(NCCN=C(N)NC#N)nc2c1ccc(=O)n2-c1c(F)cccc1F`, the Potency entry with C33A, in the assay on CAOV3, in the assay on CASKI, in the assay with Es-2, in the assay with HeLa and in the assay with Hek293T was “inactive” throughout. Moreover, the Potency result with JEG-3, in the assay with OV90, in the assay on PA-1, with SKOV3, with Tov-21-G and in the assay on Tov112D was “inactive” throughout.
With `CC(=O)O[C@]1(C(C)=O)CC[C@H]2[C@@H]3CCC4=CC(=O)CCC4=C3[C@@H](c3ccc(N(C)C)cc3)C[C@@]21C`, the Potency result with C33A, in the assay on CAOV3, in the assay on CASKI, in the assay on Es-2, in the assay with HeLa and with Hek293T was “inactive” in each case. In addition, the Potency result in the assay with JEG-3, with OV90, with PA-1, in the assay on SKOV3, in the assay on Tov-21-G and in the assay on Tov112D was “inactive” throughout.
For `C/C=C/CCC1Cc2cc(O)c(CCCC)c(O)c2C(=O)O1` (stereo not given), the Potency entry in the assay on C33A, in the assay on CAOV3, with CASKI, with Es-2, with HeLa and with Hek293T was “inactive” throughout. Also, the Potency entry with JEG-3, in the assay on OV90, in the assay with PA-1, in the assay on SKOV3, in the assay with Tov-21-G and with Tov112D was “inactive” each time.
As for `N#Cc1ccc(COC[C@H]2O[C@@H](n3c(NCc4ccc(Cl)c(Cl)c4)nc4c(N)ncnc43)[C@H](O)[C@@H]2O)cc1`, the Potency result with C33A, in the assay on CAOV3, in the assay on CASKI, with Es-2, with HeLa and in the assay with Hek293T was “inactive” throughout. In addition, the Potency result in the assay with JEG-3, with OV90, with PA-1, in the assay with SKOV3, with Tov-21-G and in the assay with Tov112D was “inactive” each time.
As to `COc1ccc(CCO[C@@H]2O[C@H](CO[C@H]3OC[C@](O)(CO)[C@H]3O)[C@@H](OC(=O)/C=C/c3ccc(O)c(O)c3)[C@H](O[C@@H]3O[C@@H](C)[C@H](O)[C@@H](O)[C@H]3O)[C@H]2O)cc1OC`, the Potency entry with C33A, in the assay with CAOV3, in the assay on CASKI, in the assay with Es-2, in the assay on HeLa and with Hek293T was “inactive” in each case. Also, the Potency entry in the assay with JEG-3, in the assay on OV90, in the assay on PA-1, in the assay on SKOV3, in the assay with Tov-21-G and in the assay on Tov112D was “inactive” in each case.
`O=C(NC[C@H]1CN(c2ccc(N3CCOCC3=O)cc2)C(=O)O1)c1ccc(Cl)s1`: the Potency result with C33A, in the assay with CAOV3, in the assay on CASKI, in the assay on Es-2, with HeLa and in the assay on Hek293T was “inactive” in each case. Also, the Potency entry in the assay with JEG-3, in the assay with OV90, with PA-1, with SKOV3, in the assay on Tov-21-G and in the assay with Tov112D was “inactive” throughout.
